According to PubChem BioAssay AID1347414 (National Center for Advancing Translational Sciences (NCATS), 2020):
Inconclusive results are not listed. Unmarked numbers belong to inactive results. Active and inactive are the calls of the source. Calls follow the shape of the dose curve; as a rule, active = well fitted inhibition curve with a large enough effect; inconclusive = small, poorly fitted or top-dose-only effect; inactive = no such curve, though single readings can be large or run the other way.

assay: qHTS to identify inhibitors of the type 1 interferon - major histocompatibility complex class I in skeletal muscle: Secondary screen by immunofluorescence; settings: C25cl48 myoblasts, IFN-b induced HLA-ABC immunofluorescence, 24 h; series mostly up to 49.8 µM; activity change, negative = inhibition: at the top concentration; also: nearly all actives have a fitted effect of over 70% in size;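 as to activity change, negative = inhibition: digitonin at 100 µM served as the cytotoxic control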
In short: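 HLA-ABC immunofluorescence, with nuclear and cell-body stains, was quantified by laser scanning cytometry. Read-out followed 24 h of IFN-beta (4.0 ng/ml) stimulation of C25cl48 human myoblasts with compounds titrated 1:3 over 11 points from 50 uM, with ruxolitinib as inhibitor control.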
% is scaled to controls: 0 for no effect and ±100 for the full control effect; potency is read from the fitted curve at half-maximal effect.

For `Cc1ccc(-c2ncn(-c3ccc(Nc4nccc(-c5cccc(N6CCOCC6)c5)n4)cc3)n2)cn1`, which Potency is on record?
Its Potency is 1820 nM (active).

For `C[C@@]12O[C@@H](C[C@]1(O)CO)n1c3ccccc3c3c4c(c5c6ccccc6n2c5c31)CNC4=O`, which Potency is on record?
Its Potency is 647 nM (active).

Which Potency does the source give for `OCCCNc1cc(-c2ccnc(Nc3cccc(Cl)c3)n2)ccn1` here?
The Potency was 81.4 nM (active).

Which Potency does the source give for `O=C(Nc1nc2cccc(-c3ccc(CN4CCS(=O)(=O)CC4)cc3)n2n1)C1CC1` here?
The Potency was 1820 nM (active).

For `OC1CCC(Oc2cccc3cnc(Nc4ccc5nc[nH]c5c4)nc23)CC1` (stereo unspecified), which Potency is on record?
Its Potency is 1020 nM (active).

For `COc1cccc2c1C(=O)c1c(O)c3c(c(O)c1C2=O)C[C@@](O)(C(=O)CO)C[C@@H]3O[C@H]1C[C@H](N)[C@@H](O)[C@H](C)O1`, which Potency is on record?
Its Potency is 914 nM (active).

For `CO[C@H]1/C=C\C=C(\C)C(=O)NC2=CC(=O)C(NCCN(C)C)=C(C[C@@H](C)C[C@H](OC)[C@H](O)[C@@H](C)/C=C(/C)[C@@H]1OC(N)=O)C2=O`, which “activity change, negative = inhibition” value is on record?
The value was -125%.

Which Potency does the source give for `Cc1cnc(Nc2ccc(N3CCN(C)CC3)cc2)nc1Nc1cccc(S(=O)(=O)NC(C)(C)C)c1` here?
Its Potency is 3640 nM (active).

With `CN(Cc1ccc(/C=C/C(=O)NO)cc1)CC12CC3CC(CC(C3)C1)C2` as the molecule, how does the Potency read?
Its Potency is 72.6 nM (active).

Which Potency does the source give for `CCc1cc(C(N)=O)ccc1-n1nc(C(C)C)c2c(-n3cnc(-c4cnn(C)c4)c3)ccnc21` here?
Its Potency is 258 nM (active).

For `C[C@]12C=CC(=O)C=C1CC[C@H]1[C@@H]3C[C@@H](O)[C@](O)(C(=O)CO)[C@@]3(C)C[C@H](O)[C@@]12F`, which “activity change, negative = inhibition” value is on record?
The value was -12.7%.

Which Potency does the source give for `O=C(/C=C/c1ccc(CN(CCO)CCc2c[nH]c3ccccc23)cc1)NO` here?
The Potency was 36.4 nM (active).

For `C=CC(=O)N1CC/C(=C\c2ccc(F)c([N+](=O)[O-])c2)C(=O)/C(=C/c2ccc(F)c([N+](=O)[O-])c2)C1`, which Potency is on record?
Its Potency is 182 nM (active).

For `CN(C)Cc1c(C(=O)NCCOc2ccc(C(=O)NO)cc2)oc2ccccc12`, which Potency is on record?
Its Potency is 162 nM (active).

With `CC(=O)c1cnc2ccc(-c3cc(Cl)c(O)c(Cl)c3)nc2c1NC1CCC(CN(C)C)CC1` (stereo unspecified) as the molecule, how does the Potency read?
Its Potency is 45.8 nM (active).

With `CN(c1ncccc1CNc1nc(Nc2ccc3c(c2)CC(=O)N3)ncc1C(F)(F)F)S(C)(=O)=O` as the molecule, how does the Potency read?
Its Potency is 5760 nM (active).

For `CC(C)C[C@H](NC(=O)[C@H](Cc1ccccc1)NC(=O)c1cnccn1)B(O)O`, which Potency is on record?
The Potency was 25.7 nM (active).

Which Potency does the source give for `CC1=C(CO)C(=O)O[C@@H]([C@@H](C)[C@H]2CC[C@H]3[C@@H]4C[C@H]5O[C@]56[C@@H](O)C=CC(=O)[C@]6(C)[C@H]4CC[C@]23C)C1` here?
Its Potency is 726 nM (active).

For `Cc1cc(Nc2cc(NC(=O)c3c(Cl)cccc3Cl)ccn2)nc(N)n1`, which Potency is on record?
The Potency was 2050 nM (active).

Which Potency does the source give for `CNC(=O)c1ccc(Nc2ncc(C(F)(F)F)c(NCc3nccnc3N(C)S(C)(=O)=O)n2)cc1` here?
Its Potency is 6470 nM (active).

Which Potency does the source give for `Nc1ccccc1NC(=O)c1ccc(CNc2nccc(-c3cccnc3)n2)cc1` here?
Its Potency is 3240 nM (active).

For `Cc1ncsc1-c1ccc([C@H](C)NC(=O)[C@@H]2C[C@@H](O)CN2C(=O)[C@@H](NC(=O)COCCCOCCNC(=O)C[C@@H]2N=C(c3ccc(Cl)cc3)c3c(sc(C)c3C)-n3c(C)nnc32)C(C)(C)C)cc1`, which Potency is on record?
The Potency was 145 nM (active).

Which Potency does the source give for `O=[N+]([O-])c1ccc2c(c1)S(=O)(=O)C=C2` here?
Its Potency is 1820 nM (active).

Which Potency does the source give for `CS[C@H]1SC[C@@H]2C(=O)N(C)[C@H](C(C)C)C(=O)OC[C@H](NC(=O)c3cnc4ccccc4n3)C(=O)N[C@H](C)C(=O)N(C)[C@H]1C(=O)N(C)[C@H](C(C)C)C(=O)OC[C@H](NC(=O)c1cnc3ccccc3n1)C(=O)N[C@H](C)C(=O)N2C` here?
Its Potency is 4.1 nM (active).

For `Fc1cccc(-n2cnc3c(NCc4nc5c(F)c(F)ccc5[nH]4)nc(N4CCOCC4)nc32)c1`, which Potency is on record?
Its Potency is 289 nM (active).

With `COc1ccc(-c2nc(N3CCOCC3)c3sc(CN(C)c4ncc(C(=O)NO)cn4)cc3n2)cn1` as the molecule, how does the Potency read?
The Potency was 5.8 nM (active).

For `CC(C)(C)CC(=O)OCC(=O)[C@@]1(O)CC[C@H]2[C@@H]3CCC4=CC(=O)C=C[C@]4(C)[C@H]3[C@@H](O)C[C@@]21C`, which “activity change, negative = inhibition” value is on record?
The value was -8.02%.

With `COc1ccc(-c2ccc3ncc4c(c3c2)n(-c2ccc(N3CCNCC3)c(C(F)(F)F)c2)c(=O)n4C)cn1` as the molecule, how does the Potency read?
The Potency was 258 nM (active).

Which Potency does the source give for `Cc1sc2c(c1C)C(c1ccc(Cl)cc1)=N[C@@H](CC(=O)Nc1ccc(OCCOCCOCCOCCNc3cccc4c3C(=O)N(C3CCC(=O)NC3=O)C4=O)cc1)c1nnc(C)n1-2` (stereo partly specified) here?
Its Potency is 91.4 nM (active).

Which Potency does the source give for `Cc1ccc([N+](=O)[O-])cc1S(=O)(=O)N(C)/N=C/c1cnc2ccc(Br)cn12` here?
Its Potency is 162 nM (active).

Which Potency does the source give for `CC(C)c1nn(-c2c(Cl)cccc2Cl)c2nc(Cc3ccc(OCCO)cc3)[nH]c(=O)c12` here?
The Potency was 22.9 nM (active).

With `O=C(/C=C/c1cccc(S(=O)(=O)Nc2ccccc2)c1)NO` as the molecule, how does the Potency read?
Its Potency is 514 nM (active).

With `CN1CCN(Cc2ccc(NC(=O)Nc3ccc(Oc4cc(NC(=O)C5CC5)ncn4)cc3)cc2C(F)(F)F)CC1` as the molecule, how does the Potency read?
The Potency was 64.7 nM (active).

With `CC(C)C[C@H](NC(=O)[C@H](CCc1ccccc1)NC(=O)CN1CCOCC1)C(=O)N[C@@H](Cc1ccccc1)C(=O)N[C@@H](CC(C)C)C(=O)[C@@]1(C)CO1` as the molecule, how does the Potency read?
The Potency was 64.7 nM (active).

Which Potency does the source give for `C=C1C(=O)O[C@@H]2[C@H]3O[C@]3(C)CCC=C(C)CC[C@@H]12` here?
The Potency was 2890 nM (active).

With `N#CC[C@H](C1CCCC1)n1cc(-c2ncnc3[nH]ccc23)cn1` as the molecule, how does the Potency read?
Its Potency is 458 nM (active).
